From PubChem BioAssay
The source made the active and inactive calls.

How the values were obtained:
[1] = test system: Plasmodium falciparum Sir2 (PF13_0152, Sir2A); experiment: pfSir2 binders on small-molecule microarrays, primary screen, biochemical, small-molecule microarray, 635 nm fluorescence (AID 1098); conditions: small-molecule microarray binding, fluorescence 635 nm; higher = more signal;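 note: score merges spot fluorescence intensity with its signal-to-noise ratio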
[2] = small-molecule microarray binders of probe aDKK1, primary screen, biochemical, biotinylated probe, 635/667 nm fluorescence (AID 1099); conditions: higher = more signal;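 note: score merges 667nm spot fluorescence with signal to noise across triplicate slides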
[3] = small-molecule microarray binders of probe aCHRDL2, primary screen, biochemical, biotinylated probe, 635/667 nm fluorescence (AID 1100); conditions: higher = more signal
[4] = splicing luciferase reporter signal modulators, primary screen, spliceosome inhibition project, cell-based, HEK293, splice +/- reporter (AID 1101); conditions: luminescence, 24 h, higher = more signal, called active from +8 up or from −8 down;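 note: HEK293 cells carrying a splicing-competent luciferase reporter gene; test concentration not given here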
[5] = biological target: Fibroblast growth factor 10 (Homo sapiens) (UniProt O15520); experiment: FGF10 binders on small-molecule microarrays, primary screen, biochemical, small-molecule microarray, 635 nm fluorescence (AID 1102); conditions: FGF10 binding, fluorescence 635 nm, higher = more signal
[6] = test system: glycogen synthase kinase-3 (GSK3A per assay name; protocol says GSK3B); experiment: GSK3 binders on small-molecule microarrays, primary screen, biochemical, small-molecule microarray, 635 nm fluorescence, GSK3A (AID 1103); conditions: small-molecule microarray binding, fluorescence 635 nm; higher = more signal; note: the record names both GSK3A and GSK3B
[7] = biological target: Epidermal growth factor receptor (Homo sapiens) (UniProt P00533); experiment: EGFR binders on small-molecule microarrays, primary screen, biochemical, small-molecule microarray, 635 nm fluorescence (AID 1104); conditions: EGFR binding, higher = more signal;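 note: score merges 667 nm emission intensity with spot signal to noise over triplicate slides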
[8] = biological target: Follistatin-related protein 3 (Homo sapiens) (UniProt O95633); experiment: FSTL3 binders on small-molecule microarrays, primary screen, biochemical, small-molecule microarray, 635 nm fluorescence (AID 1105); conditions: FSTL3 binding, higher = more signal;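 note: score merges emission near 667 nm and signal to noise per printed spot across three slides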
[9] = biological target: Dickkopf-related protein 1 (Homo sapiens) (UniProt O94907); experiment: DKK1 binders on small-molecule microarrays, primary screen, biochemical, small-molecule microarray, 635 nm fluorescence scan (AID 1106); conditions: DKK1 binding, higher = more signal;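 note: score merges emission near 667 nm with signal to noise over three replicate slides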
[10] = test system: Inhibin beta A chain (activin A); experiment: INHBA (activin A) binders on microarrays, primary screen, biochemical, small-molecule microarray, 635 nm fluorescence scan (AID 1107); conditions: small-molecule microarray binding, higher = more signal;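 note: mouse activin A protein probed at 4.33 µg/mL on printed slides; score merges bound-protein fluorescence near 667 nm with spot signal-to-noise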
[11] = test system: Human papillomavirus type 1a protein E7 (residues 44-93); experiment: HPV1a E7 fragment binders on microarrays, primary screen, biochemical, small-molecule microarray, residues 44-93, 635 nm fluorescence (AID 1108); conditions: small-molecule microarray binding, fluorescence 635 nm; higher = more signal;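 note: E7 fragment applied at 1 µg/mL in TBST for 1 h at 4 C; score combines spot fluorescence with its signal to noise ratio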
[12] = modulators of HCV replicon luciferase signal, primary screen, HCV replication inhibitor project, Huh7 cells, luciferase reporter (AID 1109); conditions: 48 h, higher = more signal;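 note: huh7 hepatoma cells harbouring a luciferase neomycin HCV replicon reporter; luciferase luminescence as measure of HCV replicon replication; test concentration not given here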
[13] = biological target: Left-right determination factor 2 (Homo sapiens) (UniProt O00292); experiment: LEFTY2 binders on small-molecule microarrays, primary screen, biochemical, small-molecule microarray, 635 nm fluorescence scan (AID 1110); conditions: LEFTY2 binding, higher = more signal
[14] = biological target: Calmodulin-1 (Homo sapiens) (UniProt P0DP23); experiment: CALM1 binders on microarrays, EGTA buffer, profiling panel, biochemical, small-molecule microarray, Cy5-labelled CALM1 (AID 1111); conditions: Cy5-CALM1 binding fluorescence, higher = more signal;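 note: labelled calmodulin applied in Tris saline Tween buffer holding calcium plus EGTA and DTT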
[15] = biological target: Calmodulin-1 (Homo sapiens) (UniProt P0DP23); experiment: calcium-bound CALM1 binders on microarrays, profiling panel, artefact control for SMM control-protein annotation, biochemical, small-molecule microarray, Cy5-labelled CALM1, plus calcium (AID 1112); conditions: Cy5-CALM1 binding fluorescence, higher = more signal;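 note: score merges spot fluorescence with signal to noise from triplicate slides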
[16] = small-molecule microarray binders of probe aWnt5a, primary screen, biochemical, biotinylated probe, 635/667 nm fluorescence (AID 1113); conditions: higher = more signal;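 note: score merges 667 nm fluorescence intensity with signal-to-noise per printed feature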
[17] = small-molecule microarray binders of probe aShh, primary screen, biochemical, biotinylated probe, 635/667 nm fluorescence (AID 1114); conditions: higher = more signal;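 note: probe is biotin-labelled aShh protein from a stem cell growth factor screen; measures binding of labelled protein to compounds printed on the slide; score merges feature fluorescence at 667 nm with signal-to-noise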
[18] = small-molecule microarray binders of probe aNog, primary screen, biochemical, biotinylated probe, 635/667 nm fluorescence (AID 1115); conditions: higher = more signal;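 note: probe is biotinylated aNog protein used at 0.15 µg/mL for 1 h at 4 C; z-score combines 667 nm fluorescence of each spot with its signal to noise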
[19] = biological target: Torsin-1A-interacting protein 1 (Homo sapiens) (UniProt Q5JTV8); experiment: LAP1 binders from COS7 cell lysate, primary screen, small-molecule microarray, 635/667 nm fluorescence (AID 1116); conditions: COS7-hLAP1 lysate binding, 635 nm fluorescence, higher = more signal
[20] = biological target: Alpha-bungarotoxin (Bungarus multicinctus) (UniProt P60615); experiment: alpha-bungarotoxin binders on microarray, profiling panel, artefact control for SMM control protein annotation, biochemical, small-molecule microarray, Alexa647 label, 635/667 nm fluorescence (AID 1117); conditions: alpha-BTX-A647 binding fluorescence, higher = more signal
Alpha-bungarotoxin (Bungarus multicinctus), sequence (P60615 whole entry, looked up): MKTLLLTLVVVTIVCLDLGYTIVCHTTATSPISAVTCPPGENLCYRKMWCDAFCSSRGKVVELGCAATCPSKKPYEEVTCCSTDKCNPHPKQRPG

Epidermal growth factor receptor (Homo sapiens), sequence (P00533 whole entry, looked up): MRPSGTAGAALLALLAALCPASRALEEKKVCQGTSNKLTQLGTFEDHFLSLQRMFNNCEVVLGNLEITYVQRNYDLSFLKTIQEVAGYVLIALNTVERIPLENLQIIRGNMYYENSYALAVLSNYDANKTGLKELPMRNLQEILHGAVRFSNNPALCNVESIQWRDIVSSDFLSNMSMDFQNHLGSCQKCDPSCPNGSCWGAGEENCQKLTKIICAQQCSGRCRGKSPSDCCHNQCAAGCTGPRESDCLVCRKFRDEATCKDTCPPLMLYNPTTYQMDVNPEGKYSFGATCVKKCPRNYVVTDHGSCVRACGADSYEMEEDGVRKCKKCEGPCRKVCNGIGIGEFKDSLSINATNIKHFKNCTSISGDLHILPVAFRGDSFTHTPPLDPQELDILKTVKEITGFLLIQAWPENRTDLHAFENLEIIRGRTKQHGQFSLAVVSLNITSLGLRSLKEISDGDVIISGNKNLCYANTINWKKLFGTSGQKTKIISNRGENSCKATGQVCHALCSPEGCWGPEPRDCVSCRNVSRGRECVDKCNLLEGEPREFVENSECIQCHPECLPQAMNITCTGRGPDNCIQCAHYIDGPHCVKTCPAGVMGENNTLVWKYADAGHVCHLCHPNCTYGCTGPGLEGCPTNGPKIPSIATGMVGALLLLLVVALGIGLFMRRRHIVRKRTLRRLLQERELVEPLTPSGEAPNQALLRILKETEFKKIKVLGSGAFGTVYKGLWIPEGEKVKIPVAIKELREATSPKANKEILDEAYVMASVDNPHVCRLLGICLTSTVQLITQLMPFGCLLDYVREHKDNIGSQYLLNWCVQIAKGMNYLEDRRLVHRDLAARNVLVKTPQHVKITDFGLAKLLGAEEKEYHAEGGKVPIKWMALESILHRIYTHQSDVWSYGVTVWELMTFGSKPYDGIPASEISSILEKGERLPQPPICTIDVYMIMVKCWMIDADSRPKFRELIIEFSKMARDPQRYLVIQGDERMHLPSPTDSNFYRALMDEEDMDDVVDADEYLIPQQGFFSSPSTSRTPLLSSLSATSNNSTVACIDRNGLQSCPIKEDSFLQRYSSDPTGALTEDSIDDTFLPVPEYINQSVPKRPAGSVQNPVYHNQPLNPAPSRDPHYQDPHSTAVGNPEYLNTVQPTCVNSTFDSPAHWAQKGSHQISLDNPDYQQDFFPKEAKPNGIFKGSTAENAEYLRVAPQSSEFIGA
Torsin-1A-interacting protein 1 (Homo sapiens), sequence (Q5JTV8 whole entry, looked up): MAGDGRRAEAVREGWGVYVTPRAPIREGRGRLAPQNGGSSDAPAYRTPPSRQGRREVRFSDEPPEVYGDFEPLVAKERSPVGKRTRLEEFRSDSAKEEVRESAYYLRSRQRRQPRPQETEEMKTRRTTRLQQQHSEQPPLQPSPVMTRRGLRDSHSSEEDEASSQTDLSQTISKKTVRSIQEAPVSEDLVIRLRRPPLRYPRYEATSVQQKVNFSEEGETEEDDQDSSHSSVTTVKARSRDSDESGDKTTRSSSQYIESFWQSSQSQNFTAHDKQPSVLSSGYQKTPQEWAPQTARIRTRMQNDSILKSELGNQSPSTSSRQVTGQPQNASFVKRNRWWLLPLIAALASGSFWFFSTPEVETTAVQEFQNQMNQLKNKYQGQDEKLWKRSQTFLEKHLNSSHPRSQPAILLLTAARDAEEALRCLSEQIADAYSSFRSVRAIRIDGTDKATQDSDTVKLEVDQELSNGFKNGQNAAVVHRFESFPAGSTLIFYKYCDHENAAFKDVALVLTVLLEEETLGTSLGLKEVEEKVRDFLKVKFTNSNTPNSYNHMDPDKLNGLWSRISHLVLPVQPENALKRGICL
Dickkopf-related protein 1 (Homo sapiens), sequence (O94907 whole entry, looked up): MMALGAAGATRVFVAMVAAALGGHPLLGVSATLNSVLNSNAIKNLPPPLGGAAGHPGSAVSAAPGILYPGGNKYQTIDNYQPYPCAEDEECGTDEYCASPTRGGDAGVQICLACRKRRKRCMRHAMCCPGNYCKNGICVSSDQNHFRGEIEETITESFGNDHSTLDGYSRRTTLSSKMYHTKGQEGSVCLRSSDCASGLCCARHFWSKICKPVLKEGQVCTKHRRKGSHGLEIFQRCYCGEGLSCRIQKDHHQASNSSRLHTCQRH
Fibroblast growth factor 10 (Homo sapiens), sequence (O15520 whole entry, looked up): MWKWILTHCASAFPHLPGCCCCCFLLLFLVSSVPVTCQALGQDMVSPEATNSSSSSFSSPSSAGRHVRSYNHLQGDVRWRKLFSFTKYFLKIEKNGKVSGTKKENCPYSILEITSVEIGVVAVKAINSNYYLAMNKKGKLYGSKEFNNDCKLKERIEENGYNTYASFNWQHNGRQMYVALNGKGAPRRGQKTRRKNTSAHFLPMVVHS
Left-right determination factor 2 (Homo sapiens), sequence (O00292 whole entry, looked up): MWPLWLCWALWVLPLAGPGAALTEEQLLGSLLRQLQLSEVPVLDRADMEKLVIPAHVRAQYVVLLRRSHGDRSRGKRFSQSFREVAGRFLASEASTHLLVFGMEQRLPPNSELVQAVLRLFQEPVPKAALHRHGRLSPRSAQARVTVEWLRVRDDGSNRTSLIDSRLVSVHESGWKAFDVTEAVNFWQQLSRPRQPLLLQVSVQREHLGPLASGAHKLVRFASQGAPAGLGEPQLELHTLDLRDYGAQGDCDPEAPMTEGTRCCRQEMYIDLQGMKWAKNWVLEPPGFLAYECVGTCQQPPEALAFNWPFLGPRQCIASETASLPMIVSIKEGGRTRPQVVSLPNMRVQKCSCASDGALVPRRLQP
Follistatin-related protein 3 (Homo sapiens), sequence (O95633 whole entry, looked up): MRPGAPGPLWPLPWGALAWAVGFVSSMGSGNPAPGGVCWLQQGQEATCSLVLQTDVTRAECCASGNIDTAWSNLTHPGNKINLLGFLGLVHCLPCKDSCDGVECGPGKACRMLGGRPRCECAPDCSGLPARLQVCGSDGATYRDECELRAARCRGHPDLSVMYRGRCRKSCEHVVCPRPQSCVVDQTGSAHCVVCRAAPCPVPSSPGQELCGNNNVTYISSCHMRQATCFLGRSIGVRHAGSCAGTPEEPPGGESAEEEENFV

| SMILES | composite z-score [1] | composite z-score [2] | composite z-score [3] | z-score [4] | composite z-score [5] | composite z-score [6] | composite z-score [7] | composite z-score [8] | composite z-score [9] | composite z-score [10] | composite z-score [11] | z-score [12] | composite z-score [13] | composite z-score [14] | composite z-score [15] | composite z-score [16] | composite z-score [17] | composite z-score [18] | composite z-score [19] | composite z-score [20] |
| --- | --- | --- | --- | --- | --- | --- | --- | --- | --- | --- | --- | --- | --- | --- | --- | --- | --- | --- | --- | --- |
| CO[C@H]1COC(=O)CC=C[C@H](C)COC(=O)[C@@H](OCc2ccccc2)C=C[C@@H]1C | 0.558 | -1.12 | -1.62 | -1.71 (inactive) | 0.429 | 1.28 | 0.711 | 1.2 | 2.07 | 0.924 | -0.217 | 0.165 | 1.5 | -1.51 | -2.68 | -0.286 | -0.283 | -0.424 | 0.237 | -0.74 |
| [N-]=[N+]=NCc1ccccc1C[C@]1(C(N)=O)N=C(c2ccc(OCCCO)cc2)O[C@H]1c1ccccc1CN=[N+]=[N-] | 1.49 | 1.51 | 1.29 | -1.63 (inactive) | 0.72 | 0.265 | -0.37 | 0.186 | -0.9 | 1.41 | 0.842 | -2.34 | -0.854 | 1.98 | 1.12 | 0.0286 | 0.84 | 0.653 | 1.32 | 1.56 |
| O=C(NCC(F)(F)F)[C@@H]1c2ccccc2C(=O)N(Cc2ccccc2Cl)[C@H]1c1ccc(CO)cc1 | 1.68 | 0.624 | -0.363 | 0.632 (inactive) | -0.85 | -1.1 | -0.728 | -0.643 | -0.941 | -0.0121 | -0.804 | -1.03 | -1.44 | -0.483 | -0.135 | -0.147 | 0.245 | -0.0689 | -1.19 | -1.18 |
| C=C(COC)/C(=C/C[C@@H](OC(C)=O)c1cccc(OCCO)c1)c1cc(C(=O)OC)ccc1OC | 0.695 | 0.258 | 0.258 | -0.964 (inactive) | 0.0556 | 0.0957 | 0.214 | 0.121 | -0.0663 | 0.971 | -0.307 | -0.72 | -0.357 | -0.39 | -0.0115 | -0.091 | -0.0289 | 0.717 | 0.505 | -1.07 |
| C=C(C(=O)CC[C@H](OC(=O)c1ccccc1-c1ccccc1C(=O)O)c1ccc(CO)o1)C(C)C | 0.75 | -0.209 | -0.558 | -0.107 (inactive) | 1.45 | 0.914 | -0.0997 | 0.858 | 0.568 | 0.664 | 1.24 | -1.3 | 0.408 | 0.506 | -0.698 | 0.0214 | -0.276 | 0.265 | 0.875 | 0.905 |
| CC(C)C[C@@H]1NC(=O)[C@H](CC(C)C)NC(=O)[C@@]23C(=O)N[C@@H](Cc4ccccc4)C2[C@H](C)[C@@]2(C)O[C@H]2C3/C=C/CC/C=C/CNC1=O (stereo not given in full) | 1.05 | -0.233 | -0.406 | -0.218 (inactive) | 0.707 | 0.516 | 0.543 | 0.998 | 1.19 | 1.38 | 1.34 | -1.24 | 0.521 | 0.102 | -0.747 | -0.101 | -0.221 | -0.261 | 0.292 | 0.683 |
| C[N+](C)(C)CCCCNC(=O)[C@H]1C[C@H]2C(=O)NCC(=O)N2[C@H]1c1cccc(OCCO)c1 | 1.59 | 0.0166 | -0.335 | 0.589 (inactive) | 1.45 | 1.29 | 1.09 | 1.49 | 1.84 | 0.747 | 0.296 | -0.651 | 1.17 | -1.68 | -1.96 | 0.0618 | 0.147 | -0.178 | 0.724 | 0.804 |
| COCCOC(=O)N1C(=O)[C@@]2(c3cc(C#CCNC(N)=O)ccc31)[C@H](c1ccccc1OCCO)N1[C@H](c3ccccc3)[C@H](c3ccccc3)OC(=O)[C@H]1[C@@H]2C(=O)NC[C@H](O)c1ccccc1 | 1.08 | 0.0288 | 0.352 | 0.408 (inactive) | 1.18 | 0.618 | 0.134 | 1 | 0.117 | 0.203 | 1.44 | -1.1 | 0.391 | 1.07 | 0.527 | -0.0239 | 0.0639 | 0.385 | 0.867 | 2.05 |
| O=C1C[C@@](C(=O)NCCN2CCOCC2)(c2ccc([N+](=O)[O-])cc2)[C@@H](c2ccc(CO)cc2)N1C1CCCCC1 | 1.2 | 0.653 | 1.02 | 0.281 (inactive) | 0.798 | 1.02 | 0.789 | 0.662 | -0.0544 | 0.64 | 1.39 | -0.867 | 1.06 | 0.502 | -0.142 | 0.0621 | 0.171 | 0.924 | 1.6 | 0.571 |
| O=C/C=C/c1ccccc1Cl | 1.67 | 0.265 | 0.405 | 0.0402 (inactive) | 0.0974 | -0.71 | -0.336 | -0.62 | -0.485 | 0.325 | -1.36 | 1.03 | -0.524 | 0.387 | 0.618 | -0.0499 | -0.0626 | 0.0811 | -0.335 | 1.76 |
| C=CC(=O)O[C@@H](Cc1ccccc1)[C@H]1C2C=CCCC=C2CN1Cc1cccc(Cl)c1 (stereo not given in full) | -0.426 | 0.0657 | 0.502 | -0.855 (inactive) | -0.281 | -1.21 | -0.506 | -0.87 | -0.143 | 1.11 | -2.98 | -1.08 | -0.195 | -0.82 | 0.484 | -0.148 | 0.0022 | -0.267 | -0.103 | -0.439 |
